These results are taken from PubChem BioAssay.

Assay [1] concerns Human papillomavirus type 1a protein E7 (residues 44-93). Kind of assay: small molecules binding HPV E7 44-93 – biochemical, small-molecule microarray, residues 44-93, 635 nm fluorescence, primary screen (AID 1108).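 Also: E7 fragment applied at 1 µg/mL in TBST for 1 h at 4 C; score combines spot fluorescence with its signal to noise ratio.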 To be noted: fluorescence 635 nm, higher = more signal.
Assay [2] can be described thus: hepatitis C replication reporter changes, two-sided – Huh7 cells, luciferase reporter, HCV replication inhibitor project, primary screen (AID 1109).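 Also: huh7 hepatoma cells harbouring a luciferase neomycin HCV replicon reporter; luciferase luminescence as measure of HCV replicon replication; test concentration not given here.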 The note with it: Huh7 HCV replicon luciferase reporter, 48 h; higher = more signal.
The target in assay [3] is Left-right determination factor 2 (Homo sapiens) (UniProt O00292). Kind of assay: small molecules binding LEFTY2 protein – biochemical, small-molecule microarray, 635 nm fluorescence scan, primary screen (AID 1110). To be noted: higher = more signal.
Sequence of Left-right determination factor 2 (Homo sapiens) (O00292 whole entry, looked up): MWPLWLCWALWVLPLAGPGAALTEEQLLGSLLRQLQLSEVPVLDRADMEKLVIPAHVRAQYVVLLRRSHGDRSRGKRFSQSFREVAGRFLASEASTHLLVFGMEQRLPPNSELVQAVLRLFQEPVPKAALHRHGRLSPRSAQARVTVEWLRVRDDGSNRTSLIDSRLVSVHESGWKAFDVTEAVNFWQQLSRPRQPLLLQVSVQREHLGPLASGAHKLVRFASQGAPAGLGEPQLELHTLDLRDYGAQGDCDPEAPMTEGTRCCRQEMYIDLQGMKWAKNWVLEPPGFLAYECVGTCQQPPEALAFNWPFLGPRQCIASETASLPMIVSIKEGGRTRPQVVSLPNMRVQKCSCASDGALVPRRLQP
Assay [4] has as its target Calmodulin-1 (Homo sapiens) (UniProt P0DP23). Nature of the assay: small molecules binding calmodulin-1 with EGTA – biochemical, small-molecule microarray, Cy5-labelled CALM1, profiling panel (AID 1111).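 Also: labelled calmodulin applied in Tris saline Tween buffer holding calcium plus EGTA and DTT.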 To be noted: Cy5-CALM1 binding fluorescence, higher = more signal.
Assay [5] shares this target. Kind of assay: small molecules binding Ca-loaded calmodulin-1 – biochemical, small-molecule microarray, Cy5-labelled CALM1, plus calcium, artefact control for SMM control-protein annotation, profiling panel (AID 1112).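 Also: score merges spot fluorescence with signal to noise from triplicate slides.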 The note with it: Cy5-CALM1 binding fluorescence, higher = more signal.
Assay [6] in a line: probe aWnt5a binding to arrayed compounds – biochemical, biotinylated probe, 635/667 nm fluorescence, primary screen (AID 1113).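 Also: score merges 667 nm fluorescence intensity with signal-to-noise per printed feature.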 To be noted: small-molecule microarray, higher = more signal.
Assay [7] can be described thus: probe aShh binding to arrayed compounds – biochemical, biotinylated probe, 635/667 nm fluorescence, primary screen (AID 1114).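 Also: probe is biotin-labelled aShh protein from a stem cell growth factor screen; measures binding of labelled protein to compounds printed on the slide; score merges feature fluorescence at 667 nm with signal-to-noise.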 The note with it: small-molecule microarray, higher = more signal.
A short description of assay [8]: probe aNog binding to arrayed compounds – biochemical, biotinylated probe, 635/667 nm fluorescence, primary screen (AID 1115).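 Also: probe is biotinylated aNog protein used at 0.15 µg/mL for 1 h at 4 C; z-score combines 667 nm fluorescence of each spot with its signal to noise.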 To be noted: small-molecule microarray, higher = more signal.
Assay [9] addresses Torsin-1A-interacting protein 1 (Homo sapiens) (UniProt Q5JTV8). Kind of assay: compound microarray binding of lysate hLAP1 – cell lysate, small-molecule microarray, COS7 lysate, 635/667 nm fluorescence, primary screen (AID 1116). The note with it: 635 nm fluorescence, higher = more signal.
Assay [10] has as its target Alpha-bungarotoxin (Bungarus multicinctus) (UniProt P60615). Kind of assay: compounds binding labelled alpha-BTX control protein – biochemical, small-molecule microarray, Alexa647 label, 635/667 nm fluorescence, artefact control for SMM control protein annotation, profiling panel (AID 1117). The note with it: alpha-BTX-A647 binding fluorescence, higher = more signal.

Sequence of Torsin-1A-interacting protein 1 (Homo sapiens) (Q5JTV8 whole entry, looked up): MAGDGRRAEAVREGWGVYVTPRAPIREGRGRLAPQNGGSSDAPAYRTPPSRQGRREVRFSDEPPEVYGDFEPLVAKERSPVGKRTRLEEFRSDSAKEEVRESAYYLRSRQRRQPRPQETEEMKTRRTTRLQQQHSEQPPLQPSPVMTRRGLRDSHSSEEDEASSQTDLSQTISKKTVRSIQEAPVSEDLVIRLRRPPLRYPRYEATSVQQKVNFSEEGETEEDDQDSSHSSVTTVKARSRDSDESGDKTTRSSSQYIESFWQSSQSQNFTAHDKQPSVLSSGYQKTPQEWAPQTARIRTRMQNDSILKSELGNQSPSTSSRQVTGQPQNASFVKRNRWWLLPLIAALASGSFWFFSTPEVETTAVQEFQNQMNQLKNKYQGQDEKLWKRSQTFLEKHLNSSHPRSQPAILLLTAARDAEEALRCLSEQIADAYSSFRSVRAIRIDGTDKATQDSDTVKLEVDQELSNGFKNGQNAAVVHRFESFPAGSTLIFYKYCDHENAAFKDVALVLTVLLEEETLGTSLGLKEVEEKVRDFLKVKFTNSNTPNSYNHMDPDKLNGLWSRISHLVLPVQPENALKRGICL
Sequence of Alpha-bungarotoxin (Bungarus multicinctus) (P60615 whole entry, looked up): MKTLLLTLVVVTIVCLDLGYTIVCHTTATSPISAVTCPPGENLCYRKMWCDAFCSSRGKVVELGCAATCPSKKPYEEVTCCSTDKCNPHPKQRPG

For the molecule `CCOC(=O)[C@H](Cc1ccccc1)NC(=O)CCC1CC(OC(=O)NCc2cccc3ccccc23)CC2(CCCC(COC(=O)NCCC(C)C)O2)O1` (stereo not given in full), the composite z-score in [1] is -2.01; in [3], 0.215; in assay [4] it was 0.56; in assay [5] it was -0.29; in assay [6], -0.13; in [7] it was 0.0141. Besides, the composite z-score in [8] was -0.372; in assay [9] it was -0.0831; in assay [10], 1.09. Moreover, in [2], the z-score was -0.134.
In the case of `O=C1OCCC=C1C(O)CCc1ccccc1` (stereo not given), the composite z-score is -0.0602 in [1]; 0.791 in assay [3]; -0.818 in [4]; -0.679 in [5]; -0.0981 in [6]; -0.13 in assay [7]. Besides, the composite z-score in assay [8] was 0.0229; in assay [9], 0.128; in assay [10] it was 0.642. The molecule further had a z-score in assay [2] of -0.364.
Consider `COC(=O)[C@@H]1CC[C@H](C)[C@@H](c2ccc(C)cc2)N1C(=O)c1ccc(C=NO[C@H](C)c2cn([C@@H]3COC[C@H]3O)nn2)cc1`, for which the composite z-score was 1.33 in assay [1]; 0.635 in assay [3]; 0.0264 in assay [4]; -0.361 in assay [5]; -0.152 in assay [6]; 0.0141 in assay [7]. The values for the composite z-score in assay [8], in assay [9] and in [10] were -0.0065, 0.581 and -0.0105, respectively. Moreover, the z-score in assay [2] is -1.06.
Take `COc1cccc([C@H]2Oc3ccc(OC)cc3C(=NOC(C)CN3CCCCc4nc(C)c(C)cc43)[C@@H]2O)c1` (stereo not given in full): the composite z-score in [1] was -0.168; in assay [3] it was 0.321; in [4], 0.147; in assay [5], -0.861; in assay [6] it was -0.148; in assay [7] it was 0.151. The composite z-score in [8] is -0.219; in assay [9], 0.29; in [10], 0.385. The molecule further returned a z-score in assay [2] of -2.48.
As for `COC(=O)CC=C[C@@H](C)[C@@H](C=NOC[C@@H](O)[C@H]1O[C@@H]2OC(C)(C)O[C@@H]2[C@H]1O)NS(=O)(=O)c1ccc(C)cc1`, the composite z-score in assay [1] is 0.496; in assay [3], 0.417; in [4] it was 0.0636; in assay [5] it was -0.627; in [6], -0.0882; in assay [7], -0.715. Further, the composite z-score was 0.0416 in assay [8], 0.167 in assay [9] and 0.101 in assay [10]. The z-score in assay [2] is -0.499.
With `CC(C)=CCCC(C)=CCON=C1C[C@@H](O)[C@@H](O)[C@@H]2[C@@H]3C(=O)N(C[C@@H]4CCCO4)C(=O)[C@@H]3CC[C@H]12`, the composite z-score in assay [1] is 1.11; in assay [3], 0.957; in assay [4], 0.0209; in assay [5] it was 0.228; in assay [6], -0.0783; in assay [7] it was 0.0952. In addition, the composite z-score is -0.278 in [8], 0.986 in assay [9] and 1.15 in assay [10]. This molecule also gave a z-score in assay [2] of -0.0626.
On to `O=C1CCCC=C1C(O)CCCCBr` (stereo not given), for which the composite z-score in [1] is 0.619; in [3], -0.0175; in assay [4], 1.35; in assay [5], 0.403; in assay [6], -0.124; in assay [7] it was 0.191. Besides, the composite z-score is -0.438 in assay [8], 0.293 in [9] and 2.09 in assay [10]. This molecule also gave a z-score in assay [2] of -4.22.
For `COc1cccc([C@H]2Oc3ccc(OC)cc3C(=NOC[C@@H](C)[C@H](OCc3ccccc3)C(C)C)[C@@H]2O)c1`, the composite z-score was 0.274 in assay [1]; 0.476 in assay [3]; -0.0749 in assay [4]; 0.619 in assay [5]; -0.206 in assay [6]; -0.0858 in assay [7]. Also, the composite z-score is 0.2 in [8], 0.251 in [9] and 0.452 in assay [10]. In assay [2], the z-score is -2.55.
Turning to `C[C@@H](c1ccccc1)N1C(=O)[C@H]2[C@H]3[C@H](O)[C@H](O)CC(=NO[C@@H]4O[C@H](CO)[C@@H](O)[C@H](O)[C@H]4O)[C@@H]3CC[C@H]2C1=O`, the composite z-score is 0.292 in assay [1]; 0.576 in [3]; -0.238 in assay [4]; -0.686 in [5]; -0.0403 in [6]; -0.19 in assay [7]. In addition, the composite z-score came out at 0.0924 in assay [8], 0.526 in [9] and 0.199 in assay [10]. This molecule had a z-score in assay [2] of -0.278.
Take `O=C1[C@H]2[C@H]3[C@H](O)[C@H](O)CC(=NOCc4ccccc4)[C@@H]3CC[C@H]2C(=O)N1Cc1ccc2c(c1)OCO2`: the composite z-score in [1] was 0.0666; in [3], 0.517; in assay [4] it was -0.206; in assay [5], -0.211; in assay [6], -0.091; in assay [7] it was -0.154. The results for the composite z-score in assay [8], in assay [9] and in assay [10] were -0.23, 0.366 and 0.576, respectively. The molecule further had a z-score in assay [2] of -0.276.
Regarding `CCOC(=O)NN=C1C[C@@H](O)[C@@H](O)[C@@H]2[C@@H]3C(=O)N(c4cccc(Oc5ccccc5)c4)C(=O)[C@@H]3CC[C@H]12`, the composite z-score in [1] was 0.731; in [3], 0.404; in assay [4] it was 0.141; in assay [5], -0.141; in [6], -0.205; in assay [7], -0.388. In addition, the composite z-score in assay [8] is -0.304; in assay [9], 0.129; in [10] it was 0.675. Further, the z-score in assay [2] came out at 0.011.
Take `CCOC(=O)[C@H](Cc1ccccc1)NC(=O)CCC1CC(OC(=O)NCc2cccc3ccccc23)CC2(CCCC(COC(=O)NCc3ccccc3)O2)O1` (stereo not given in full): the composite z-score was 0.836 in assay [1]; 0.168 in assay [3]; 0.507 in [4]; -0.607 in assay [5]; -0.2 in [6]; -0.145 in assay [7]. Further, the figures for the composite z-score in assay [8], in assay [9] and in [10] were -0.144, -0.0849 and 0.713, respectively. The molecule further registered a z-score in [2] of -1.03.
